# The panel holds about 83,000 compounds, 20% with a hit somewhere; the sample as a whole holds those more often.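 Negative percent growth values reflect cell death: -40 means 40% of the cells present at the start died, and -100 means all died.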 A number with no mark means an inactive call. The source made the active and inactive calls. Rule for the calls: active = growth percent below 10; inactive = the rest.
# Legend:
# Assay in all cases: NCI-60 one-dose screen, 48 h (100 = growth as untreated, 0 = no growth, -100 = all killed)
# Details in all cases: 10 µM unless noted
# DU-145 prostate = tested on: DU-145 prostate
# K-562 leukemia = tested on: K-562 leukemia
# MALME-3M melanoma = tested on: MALME-3M melanoma
# MDA-MB-231 breast = tested on: MDA-MB-231 breast
# RXF 393 renal = tested on: RXF 393 renal
# SF-268 CNS = tested on: SF-268 CNS
# SF-295 CNS = tested on: SF-295 CNS
# SF-539 CNS = tested on: SF-539 CNS
# UACC-257 melanoma = tested on: UACC-257 melanoma
# M14 melanoma = tested on: M14 melanoma
Structure (SMILES),growth (DU-145 prostate),growth (K-562 leukemia),growth (MALME-3M melanoma),growth (MDA-MB-231 breast),growth (RXF 393 renal),growth (SF-268 CNS),growth (SF-295 CNS),growth (SF-539 CNS),growth (UACC-257 melanoma),growth (M14 melanoma)
Nc1n[nH]c2ccc([C@H]3[C@@H]4C5CCC(C5)[C@@H]4c4c(ccc5[nH]ncc45)N3S(=O)(=O)C3CC3)cc12 (stereo not given in full),17.9%,13.6%,61.4%,-9.16% (active),26.2%,37.1%,12.6%,-25.5% (active),63.8%,7.92% (active)
CCN(CC)Cc1cc(C=C2C(=O)NC(=S)NC2=O)cc(OC)c1O,111%,117%,111%,103%,115%,101%,102%,101%,106%,108%
Cc1cc(=O)oc2cc(OCc3nn4c(Nc5nc6ccccc6s5)c(-c5ccccc5)nc4s3)ccc12,97.7%,-59.3% (active),93.7%,83.1%,102%,86.1%,90.2%,96.1%,93.9%,100%
COCCn1cc(-c2csc(-c3cn(C)c4ccc(Br)cc34)n2)c2cccnc21,62.5%,-9.15% (active),96.6%,42.9%,68.8%,64.8%,33.9%,70.1%,63.7%,42.9%
Cc1ccc(-c2nc(N3CCCNCC3)c3oc(-c4ccccc4)nc3n2)cc1,-15.2% (active),-63.6% (active),-92.4% (active),-91.7% (active),-74.3% (active),-42.9% (active),-89.6% (active),-91.4% (active),-82.2% (active),-94.7% (active)
CC(=O)N1N=C(c2ccc(Nc3nc(Nc4ccccc4)nc(Nc4ccccc4)n3)cc2)CC1c1ccccc1 (stereo not given),97.6%,68.9%,78.7%,71.7%,137%,89.2%,85.6%,88.8%,113%,84.6%
C=C(C)[C@@H]1CC[C@]2(C(=O)O)CC[C@]3(C)[C@H](CC[C@@H]4[C@@]5(C)CCC(NC(=O)c6cccc(OC(C)=O)c6OC(C)=O)C(C)(C)[C@@H]5CC[C@]43C)[C@@H]12 (stereo not given in full),21.3%,10.7%,-4.37% (active),11.9%,-34.3% (active),14.9%,-29.6% (active),-26.4% (active),3.36% (active),-16.2% (active)
CC1CN(S(=O)(=O)c2oc(-c3ccc(Cl)cc3)nc2C#N)CC(C)O1 (stereo not given),97.7%,4.49% (active),46.4%,90.7%,40.3%,111%,97.9%,60.7%,87.3%,67.9%
Clc1ccc2c(c1)C(c1c[nH]c3ccccc13)(c1c[nH]c3ccccc13)CCO2,88%,73.1%,106%,55.5%,95.6%,71.5%,70%,95.4%,38.1%,69%
Cc1cccc(/C=C/c2c(C(=O)/C=C/c3ccccc3)c(C)nc3ccccc23)c1,-62% (active),3.77% (active),-79.3% (active),-14.1% (active),-83% (active),37.7%,-18.8% (active),-84.9% (active),-31.1% (active),-12.8% (active)
COC(=O)c1c2c(c(C)[n+]([O-])c1C)C(=O)C(NCc1cccc(OC)c1)=CC2=O,54.8%,13.7%,-89.9% (active),5.97% (active),38.7%,36.8%,69.9%,11.4%,-25.5% (active),12.9%
CCCc1c(OC(=O)c2ccccc2)nc2[nH]c(=O)sc2c1C,106%,112%,95.1%,104%,101%,97.1%,102%,99%,98.5%,99.4%
Cc1ccccc1/C=C/C(=O)c1cccc(OCCCCOc2cccc(C(=O)/C=C/c3ccccc3C)c2)c1,98%,97.1%,96.9%,95%,98.6%,102%,97.7%,105%,92.2%,97.9%
COc1ccc(OC)c(/C=N/Nc2ncnc3c2c(C)nn3C)c1,108%,93.2%,119%,81%,96.9%,87.1%,99.7%,105%,112%,101%
COc1ccc(C(O)c2cc3c(N)c(C(=O)Nc4cccc(Br)c4)sc3nc2C)cc1 (stereo not given),3.17% (active),9.61% (active),31.8%,2.61% (active),28.2%,6.77% (active),8.77% (active),-19.9% (active),45.7%,11.5%
CCOc1ccc(NC(=O)CSc2oc(-c3ccccc3)nc2S(=O)(=O)c2ccc(C)cc2)cc1,67.3%,53%,81%,32.2%,62.1%,54.1%,48.1%,17.8%,72%,71%
N#CC(C#N)N=Nc1ccc(Br)cc1,38.5%,12.5%,12.1%,18.5%,87.4%,90.2%,95.7%,30.4%,10%,42.9%
O=C(N/N=C/c1c(Cl)cccc1Cl)c1cccnc1Nc1cccc(C(F)(F)F)c1,49.3%,73.9%,54.3%,55.9%,68.1%,39.3%,28.8%,34.1%,56%,37.3%
O=S(=O)(NCCCNc1nccc(-c2c(-c3ccc(F)c(O)c3)nc3sccn23)n1)c1ccccc1,69%,37.6%,0.08% (active),47.2%,26.4%,74.4%,92.6%,88.2%,19.6%,12.6%
N#Cc1ccc(O)c(C2=NCC(c3cccc(Oc4ccccc4)c3)O2)c1 (stereo not given),39.4%,7.33% (active),37.3%,24.6%,61.8%,23.1%,30.9%,23.6%,6.96% (active),-4.77% (active)
CCCCCC(/C=N\NC(=S)N/N=C/C(=C/c1ccccc1)CCCCC)=C\c1ccccc1,88.7%,19.8%,93.4%,65.6%,74.8%,68%,45.7%,82.4%,98.1%,77.8%
O=C(/C=C(/C=C/c1ccc2[nH]ccc2c1)OB(F)F)/C=C/c1ccc2[nH]ccc2c1,3.56% (active),-21.9% (active),31.1%,12.2%,-57.6% (active),16.7%,-25.4% (active),-7.54% (active),43.3%,-27.5% (active)
N#Cc1nc(-c2ccc(F)cc2)oc1S(=O)(=O)N1CCOCC1,93.8%,7.52% (active),1.99% (active),83.2%,-27.8% (active),114%,104%,66.7%,93.9%,54.2%
CN(C)Cc1ccc(O)c(C(=O)O)c1,114%,107%,116%,121%,122%,104%,123%,100%,109%,113%
CCCCCCCCCc1ccc(OCCOCCOCCOCCOCCOCCOCCOCCOCCO)cc1,31.5%,10.5%,-10.2% (active),-38.1% (active),29%,28.1%,0.0887% (active),29%,-25.2% (active),-11.3% (active)
Oc1c(Br)cc(Br)c2ccc(Cn3cc(-c4ccccc4C(F)(F)F)nn3)nc12,86%,4.64% (active),89.6%,109%,60.1%,94.1%,104%,97.3%,79%,94.6%
Clc1ccc2c(NC3CCC(N4CCOCC4)CC3)ccnc2c1 (stereo not given),90.9%,48.6%,89.3%,81.7%,90.3%,108%,47.1%,91.4%,56.6%,84%

# — PubChem BioAssay (NCI)
